Assay results taken from PubChem BioAssay AID1159580 (chemical genetic matrix, 2015).
About 2,000 (36%) of roughly 5,500 compounds were called active. About 18% were inconclusive and are not listed. Some of the results follow. Values without a mark were called inactive. No stated cut-off is given here; in the data, active means normalized growth mostly below about 0.91 (no sharp cut-off); inconclusive means no clear call, values can overlap the other calls; inactive means mostly above about 0.92.

Test: chemical genetic growth profiling, strain panel (AID 1159580);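 further: tested at 20 µM; growth read once vehicle control cultures reached saturation at 30 °C; 1 = growth at the plate median or of vehicle wells; lower values mean less growth of the strain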
Settings: growth OD

CC(=O)Oc1cc(-c2coc3cc(OC(C)=O)c(OC(C)=O)c(OC(C)=O)c3c2=O)cc(OC(C)=O)c1OC(C)=O
normalized growth (S. cerevisiae deletion strains, locus YKL009W, strain mrt4, active compounds read low): 1.05
normalized growth (S. cerevisiae deletion strains, locus YKL068W, active compounds read low): 1.01
normalized growth (S. cerevisiae deletion strains, locus YKL085W, strain MDH1 (second series), active compounds read low): 1.01
normalized growth (S. cerevisiae deletion strains, locus YKL085W, strain MDH1, active compounds read low): 1.01
normalized growth (S. cerevisiae deletion strains, locus YKL160W, strain elf1, active compounds read low): 0.926
normalized growth (S. cerevisiae deletion strains, locus YKL190W, strain CNB1, active compounds read low): 0.888 (active)
normalized growth (S. cerevisiae deletion strains, locus YKR001C, strain vps1, active compounds read low): 0.962
normalized growth (S. cerevisiae deletion strains, locus YKR026C, strain gcn3, active compounds read low): 0.979
normalized growth (S. cerevisiae deletion strains, locus YKR091W, strain srl3, active compounds read low): 0.985
normalized growth (S. cerevisiae deletion strains, locus YLL001W, strain dnm1, active compounds read low): 0.918
normalized growth (S. cerevisiae deletion strains, locus YLL026W, active compounds read low): 0.966
normalized growth (S. cerevisiae deletion strains, locus YLL041C, strain sdh2, active compounds read low): 0.967
normalized growth (S. cerevisiae deletion strains, locus YLR027C, strain aat2, active compounds read low): 0.964
normalized growth (S. cerevisiae deletion strains, locus YLR039C, strain RIC1, active compounds read low): 0.635 (active)
normalized growth (S. cerevisiae deletion strains, locus YLR058C, strain SHM2, active compounds read low): 0.272 (active)
normalized growth (S. cerevisiae deletion strains, locus YLR102C, strain apc9, active compounds read low): 1.03
normalized growth (S. cerevisiae deletion strains, locus YLR113W, strain HOG1, active compounds read low): 1.11
normalized growth (S. cerevisiae deletion strains, locus YLR221C, strain rsa3, active compounds read low): 0.911
normalized growth (S. cerevisiae deletion strains, locus YLR258W, strain gsy2, active compounds read low): 0.963
normalized growth (S. cerevisiae deletion strains, locus YLR262C, strain YPT6 (second series), active compounds read low): 0.887
normalized growth (S. cerevisiae deletion strains, locus YLR262C, strain YPT6, active compounds read low): 0.89
normalized growth (S. cerevisiae deletion strains, locus YLR268W, strain sec22, active compounds read low): 0.889
normalized growth (S. cerevisiae deletion strains, locus YLR320W, strain mms22, active compounds read low): 0.9
normalized growth (S. cerevisiae deletion strains, locus YLR342W, strain FKS1 (second series), active compounds read low): 0.659 (active)
normalized growth (S. cerevisiae deletion strains, locus YLR342W, strain FKS1, active compounds read low): 0.904 (active)
normalized growth (S. cerevisiae deletion strains, locus YLR357W, strain rsc2, active compounds read low): 0.77 (active)
normalized growth (S. cerevisiae deletion strains, locus YLR370C, strain arc18, active compounds read low): 0.909 (active)
normalized growth (S. cerevisiae deletion strains, locus YLR371W, strain rom2, active compounds read low): 0.801 (active)
normalized growth (S. cerevisiae deletion strains, locus YLR384C, strain iki3, active compounds read low): 0.965
normalized growth (S. cerevisiae deletion strains, locus YLR418C, strain cdc73, active compounds read low): 0.782 (active)
normalized growth (S. cerevisiae deletion strains, locus YML016C, strain PPZ1, active compounds read low): 0.71 (active)
normalized growth (S. cerevisiae deletion strains, locus YML032C, strain rad52, active compounds read low): 0.83 (active)
normalized growth (S. cerevisiae deletion strains, locus YML120C, strain ndi1, active compounds read low): 0.898 (active)
normalized growth (S. cerevisiae deletion strains, locus YML124C, strain tub3, active compounds read low): 1
normalized growth (S. cerevisiae deletion strains, locus YMR058W, strain fet3, active compounds read low): 0.698 (active)
normalized growth (S. cerevisiae deletion strains, locus YMR078C, strain ctf18, active compounds read low): 1.01
normalized growth (S. cerevisiae deletion strains, locus YMR125W, strain sto1, active compounds read low): 1.03
normalized growth (S. cerevisiae deletion strains, locus YMR129W, active compounds read low): 0.98
normalized growth (S. cerevisiae deletion strains, locus YMR205C, strain PFK2, active compounds read low): 0.896
normalized growth (S. cerevisiae deletion strains, locus YMR223W, strain ubp8, active compounds read low): 0.938
normalized growth (S. cerevisiae deletion strains, locus YMR231W, strain pep5, active compounds read low): 0.924 (active)
normalized growth (S. cerevisiae deletion strains, locus YMR263W, strain SAP30, active compounds read low): 0.734 (active)
normalized growth (S. cerevisiae deletion strains, locus YMR307W, strain GAS1, active compounds read low): 0.67
normalized growth (S. cerevisiae deletion strains, locus YNL067W, strain RPL9B, active compounds read low): 0.848 (active)
normalized growth (S. cerevisiae deletion strains, locus YNL071W, strain lat1, active compounds read low): 0.979
normalized growth (S. cerevisiae deletion strains, locus YNL183C, strain NPR1, active compounds read low): 0.988
normalized growth (S. cerevisiae deletion strains, locus YNL209W, strain ssb2, active compounds read low): 0.785 (active)
normalized growth (S. cerevisiae deletion strains, locus YNL233W, strain BNI4, active compounds read low): 0.824 (active)
normalized growth (S. cerevisiae deletion strains, locus YNL248C, strain rpa49, active compounds read low): 0.945
normalized growth (S. cerevisiae deletion strains, locus YNL250W, strain rad50, active compounds read low): 1.06
normalized growth (S. cerevisiae deletion strains, locus YNL271C, strain bni1, active compounds read low): 1.01
normalized growth (S. cerevisiae deletion strains, locus YNL298W, strain CLA4, active compounds read low): 0.998
normalized growth (S. cerevisiae deletion strains, locus YNL307C, strain MCK1, active compounds read low): 1.02
normalized growth (S. cerevisiae deletion strains, locus YNL322C, strain KRE1 (second series), active compounds read low): 0.972
normalized growth (S. cerevisiae deletion strains, locus YNL322C, strain KRE1, active compounds read low): 0.767 (active)
normalized growth (S. cerevisiae deletion strains, locus YNR049C, strain mso1, active compounds read low): 0.979
normalized growth (S. cerevisiae deletion strains, locus YNR052C, strain pop2, active compounds read low): 0.658 (active)
normalized growth (S. cerevisiae deletion strains, locus YOL012C, strain htz1): 0.316
normalized growth (S. cerevisiae deletion strains, locus YOL147C, strain pex11, active compounds read low): 0.694 (active)
normalized growth (S. cerevisiae deletion strains, locus YOR001W, strain rrp6, active compounds read low): 0.859 (active)
normalized growth (S. cerevisiae deletion strains, locus YOR061W, strain CKA2, active compounds read low): 0.887 (active)
normalized growth (S. cerevisiae deletion strains, locus YOR069W, strain VPS5, active compounds read low): 0.904 (active)
normalized growth (S. cerevisiae deletion strains, locus YOR070C, strain gyp1, active compounds read low): 0.937
normalized growth (S. cerevisiae deletion strains, locus YOR080W, strain dia2, active compounds read low): 0.899 (active)
normalized growth (S. cerevisiae deletion strains, locus YOR083W, strain WHI5, active compounds read low): 0.908
normalized growth (S. cerevisiae deletion strains, locus YOR106W, strain vam3, active compounds read low): 0.778 (active)
normalized growth (S. cerevisiae deletion strains, locus YOR136W, strain idh2, active compounds read low): 1
normalized growth (S. cerevisiae deletion strains, locus YOR144C, strain elg1, active compounds read low): 0.797 (active)
normalized growth (S. cerevisiae deletion strains, locus YOR184W, strain ser1, active compounds read low): 0.905
normalized growth (S. cerevisiae deletion strains, locus YOR231W, strain MKK1, active compounds read low): 1.05
normalized growth (S. cerevisiae deletion strains, locus YOR265W, strain rbl2, active compounds read low): 0.946
normalized growth (S. cerevisiae deletion strains, locus YOR270C, strain vph1, active compounds read low): 0.564 (active)
normalized growth (S. cerevisiae deletion strains, locus YOR290C, strain snf2, active compounds read low): 0.322 (active)
normalized growth (S. cerevisiae deletion strains, locus YOR316C, strain cot1, active compounds read low): 1.02
normalized growth (S. cerevisiae deletion strains, locus YPL051W, strain arl3, active compounds read low): 0.847 (active)
normalized growth (S. cerevisiae deletion strains, locus YPL055C, strain LGE1, active compounds read low): 0.751 (active)
normalized growth (S. cerevisiae deletion strains, locus YPL078C, strain atp4, active compounds read low): 0.772 (active)
normalized growth (S. cerevisiae deletion strains, locus YPL106C, strain sse1, active compounds read low): 0.869
normalized growth (S. cerevisiae deletion strains, locus YPL240C, strain hsp82, active compounds read low): 0.961
normalized growth (S. cerevisiae deletion strains, locus YPL256C, strain CLN2, active compounds read low): 1.12
normalized growth (S. cerevisiae deletion strains, locus YPR119W, strain clb2, active compounds read low): 1.03
normalized growth (S. cerevisiae deletion strains, locus YPR141C, strain kar3, active compounds read low): 1.03
normalized growth (S. cerevisiae deletion strains, locus YPR163C, strain tif3, active compounds read low): 0.989
normalized growth (S. cerevisiae deletion strains, locus YPR167C, strain met16, active compounds read low): 0.953
normalized growth (S. cerevisiae deletion strains, strain wtn01, active compounds read low): 0.882 (active)
normalized growth (S. cerevisiae strains, strain wild type, active compounds read low): 0.75 (active)
